PubChem BioAssay AID1159580 (chemical genetic matrix, 2015)
“And” between values parts separate entries of the source, which are not always exact repeats. Identical values can stand only once. Among all 5,500 compounds or so, about 2,000 (36%) were called active. About 18% were inconclusive and are not listed. No stated cut-off is given here; in the data, active means normalized growth mostly below about 0.91 (no sharp cut-off); inconclusive means no clear call, values can overlap the other calls; inactive means mostly above about 0.92. Some of the results follow.

Assay: chemical genetic growth profiling, strain panel (AID 1159580);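 further: tested at 20 µM; growth read once vehicle control cultures reached saturation at 30 °C; 1 = growth at the plate median or of vehicle wells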
Conditions: S. cerevisiae deletion strains, growth OD

Measured: normalized growth

CN(Cc1cnc2nc(N)nc(N)c2n1)c1ccc(C(=O)NC(CCC(=O)O)C(=O)O)cc1 (stereo unspecified)
0.946 (inactive) and 0.147 (active): locus YHR030C, strain SLT2, stronger effect = lower value
0.993 (inactive) and 0.152 (active): locus YJL095W, strain BCK1, stronger effect = lower value
active: locus YBR009C, strain hhf1, stronger effect = lower value 0.888 | locus YBR023C, strain chs3, stronger effect = lower value 0.911 | locus YCL011C, strain gbp2, stronger effect = lower value 0.857 | locus YCL016C, strain dcc1, stronger effect = lower value 0.867 | locus YCL061C, strain MRC1, stronger effect = lower value 0.891 | locus YDL185W, strain tfp1, stronger effect = lower value 0.141 | locus YDR334W, strain swr1, stronger effect = lower value 0.881 | locus YEL037C, strain rad23, stronger effect = lower value 0.902 | locus YGL078C, strain dbp3, stronger effect = lower value 0.32 | locus YHR079C, strain IRE1, stronger effect = lower value 0.188 | locus YHR142W, strain chs7, stronger effect = lower value 0.86 | locus YIL125W, strain kgd1, stronger effect = lower value 0.278 | locus YJL092W, strain hpr5, stronger effect = lower value 0.818 | locus YJL115W, strain asf1, stronger effect = lower value 0.845
inactive: locus YAL021C, strain ccr4, stronger effect = lower value 0.958 | locus YAL026C, strain drs2, stronger effect = lower value 0.911 | locus YAL030W, strain snc1, stronger effect = lower value 0.945 | locus YAL040C, strain CLN3, stronger effect = lower value 1.09 | locus YBL061C, strain skt5, stronger effect = lower value 0.927 | locus YBR021W, strain FUR4, stronger effect = lower value 0.958 | locus YBR171W, strain sec66, stronger effect = lower value 0.94 | locus YBR229C, strain ROT2, stronger effect = lower value 0.987 | locus YBR231C, strain swc5, stronger effect = lower value 0.931 | locus YBR279W, strain paf1, stronger effect = lower value 0.962 | locus YCL029C, strain bik1, stronger effect = lower value 0.988 | locus YCL061C, strain MRC1 (second series), stronger effect = lower value 1.01 | locus YCL069W, strain vba3, stronger effect = lower value 0.948 | locus YCR088W, strain abp1, stronger effect = lower value 0.954 | locus YDL005C, strain med2, stronger effect = lower value 0.997 | locus YDL035C, strain GPR1, stronger effect = lower value 0.975 | locus YDL040C, strain nat1, stronger effect = lower value 0.959 | locus YDL074C, strain BRE1, stronger effect = lower value 0.963 | locus YDL101C, strain DUN1, stronger effect = lower value 0.997 | locus YDL134C, strain PPH21, stronger effect = lower value 1 | locus YDL192W, strain arf1, stronger effect = lower value 0.95 | locus YDR001C, strain nth1, stronger effect = lower value 0.933 | locus YDR069C, strain doa4, stronger effect = lower value 0.955 | locus YDR101C, strain arx1, stronger effect = lower value 0.994 | locus YDR137W, strain rgp1, stronger effect = lower value 0.907 | locus YDR150W, strain NUM1, stronger effect = lower value 0.974 and 0.986 | locus YDR159W, strain sac3, stronger effect = lower value 0.978 | locus YDR162C, strain NBP2, stronger effect = lower value 0.982 | locus YDR195W, strain ref2 1.01 | locus YDR297W, strain sur2, stronger effect = lower value 0.955 | locus YDR318W, strain mcm21, stronger effect = lower value 0.994 | locus YDR335W, strain msn5, stronger effect = lower value 0.97 | locus YDR388W, stronger effect = lower value 1 | locus YDR392W, strain spt3, stronger effect = lower value 0.951 | locus YDR502C, strain sam2, stronger effect = lower value 0.967 | locus YEL003W, strain gim4, stronger effect = lower value 0.967 | locus YEL061C, strain CIN8 (second series), stronger effect = lower value 0.944 | locus YEL061C, strain CIN8, stronger effect = lower value 0.962 | locus YER002W, strain NOP16, stronger effect = lower value 0.971 | locus YER015W, strain faa2, stronger effect = lower value 0.958 | locus YER016W, strain bim1, stronger effect = lower value 0.965 | locus YER110C, stronger effect = lower value 0.985 | locus YER111C, strain swi4, stronger effect = lower value 0.962 | locus YER155C, strain BEM2 (second series), stronger effect = lower value 0.892 | locus YER155C, strain BEM2, stronger effect = lower value 0.976 | locus YER167W, strain BCK2, stronger effect = lower value 0.958 | locus YFR010W, strain ubp6, stronger effect = lower value 0.942 | locus YGL086W, strain mad1, stronger effect = lower value 1 | locus YGL167C, strain pmr1, stronger effect = lower value 0.942 | locus YGL173C, strain kem1, stronger effect = lower value 0.96 | locus YGL227W, strain vid30, stronger effect = lower value 0.922 | locus YGL240W, strain doc1, stronger effect = lower value 0.967 | locus YGL248W, strain PDE1, stronger effect = lower value 0.994 | locus YGL253W, strain hxk2, stronger effect = lower value 0.934 | locus YGR135W, strain pre9, stronger effect = lower value 0.933 | locus YGR252W, strain gcn5, stronger effect = lower value 1.02 | locus YHR013C, strain ard1, stronger effect = lower value 0.938 | locus YHR027C, strain rpn1, stronger effect = lower value 0.945 | locus YHR079C, strain IRE1 (second series), stronger effect = lower value 0.988 | locus YHR094C, strain hxt1, stronger effect = lower value 1 | locus YHR129C, strain ARP1, stronger effect = lower value 0.982 | locus YHR200W, strain rpn10, stronger effect = lower value 0.959 | locus YIL066C, strain RNR3, stronger effect = lower value 1 | locus YIL073C, strain SPO22, stronger effect = lower value 0.95 | locus YIR030C, strain dcg1, stronger effect = lower value 0.975 | locus YJL095W, strain BCK1 (second series), stronger effect = lower value 0.964 | locus YJL129C, strain trk1, stronger effect = lower value 0.89 | locus YJL134W, strain LCB3, stronger effect = lower value 0.992 | locus YJL154C, strain vps35, stronger effect = lower value 0.96 | locus YJL164C, strain tpk1, stronger effect = lower value 0.96 | locus YJL166W, strain qcr8, stronger effect = lower value 0.94 | locus YJL168C, strain set2, stronger effect = lower value 1 | locus YJL187C, strain SWE1 (second series), stronger effect = lower value 0.99 | locus YJL187C, strain SWE1, stronger effect = lower value 0.953 | locus YJR043C, strain POL32, stronger effect = lower value 0.98
